Assay results: PubChem BioAssay (EPA / NIEHS)
Results filed as inconclusive are left out. Calls of active or inactive are those of the source. The calls were made as follows: active = hit-call score of the fitted dose curve at least 0.9, where 1 is the maximum; inconclusive = response in the unintended direction; inactive = score below 0.9.

Test: ACEA_ER_AUC_viability: ACEA Biosciences xCELLigence Real-Time Cell Analysis on Estrogen Receptor Agonism for Viability (AID 2283782);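 also: hit means loss of impedance signal meaning reduced cell growth or viability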
Method in brief: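 Continuous-exposure impedance cell analysis uses T-47D cells in charcoal-stripped serum, eight 1:4 dilutions topping at 100 uM final, biological duplicate. Area under the growth curve at 80 h is fitted against DMSO baseline.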

| Structure (SMILES) | AC50 | outcome |
| --- | --- | --- |
| N#Cc1ccc(Cl)cc1 | 50 µM (active) |  |
| c1ccc(-c2cccc(-c3ccccc3)c2)cc1 | 24.4 µM (active) |  |
| ClCCN1CCOCC1 | 31.6 µM (active) |  |
| Brc1c(Br)c(Br)c(Oc2c(Br)c(Br)c(Br)c(Br)c2Br)c(Br)c1Br |  | inactive |
| BrCCCCBr |  | inactive |
| O=S(=O)(C(Cl)(Cl)Cl)C(Cl)(Cl)Cl | 5.21 µM (active) |  |
| C=C(C)C(=O)OCC(CC)CCCC (stereo not given) |  | inactive |
| Cc1c([N+](=O)[O-])c(C)c([N+](=O)[O-])c(C(C)(C)C)c1[N+](=O)[O-] |  | inactive |
| CC(C=O)Cc1ccc2c(c1)OCO2 (stereo not given) |  | inactive |
| CCOc1cc(C=O)ccc1O |  | inactive |
| C1CN2CCN1CC2 |  | inactive |
| C=CCN=C=S |  | inactive |
| O=C(Cl)OCCOCCOC(=O)Cl |  | inactive |
| Cc1ccccc1OP(=O)(Oc1ccccc1)Oc1ccccc1 | 62.9 µM (active) |  |
| CC1(C)[C@H](C(=O)O[C@H](C#N)c2cccc(Oc3ccccc3)c2)[C@@H]1/C=C(\Cl)C(F)(F)F | 42.5 µM (active) |  |
| C=CC(=O)NC(C)(C)CC(C)=O |  | inactive |
| O=S(=O)(c1ccc(Cl)cc1)c1cc(Cl)c(Cl)cc1Cl | 69.2 µM (active) |  |
| OC[P+](CO)(CO)CO | 50 µM (active) |  |
| O=C(Cc1ccccc1)OCCc1ccccc1 | 82.5 µM (active) |  |
| CCCCC(CC)C(=O)Cl (stereo not given) |  | inactive |
| Cc1cccc(OP(=O)(Oc2cccc(C)c2)Oc2cccc(C)c2)c1 | 17.3 µM (active) |  |
| CCOC(=O)C(SP(=S)(OC)OC)c1ccccc1 (stereo not given) |  | inactive |
| CC(C)(C#N)N=NC(C)(C)C#N |  | inactive |
| O=C=Nc1ccc(Cl)cc1 | 29.9 µM (active) |  |
| O=C(O)COc1cc(Cl)c(Cl)cc1Cl |  | inactive |
| CC(C)[C@H](C(=O)OC(C#N)c1cccc(Oc2ccccc2)c1)c1ccc(OC(F)F)cc1 (stereo not given in full) | 38 µM (active) |  |
| ClCc1ccccc1CCl | 29.6 µM (active) |  |
| CC(C)(C)c1cc([N+](=O)[O-])cc(C(C)(C)C)c1O | 24.3 µM (active) |  |
| C[N+](C)(C)Cc1ccccc1 |  | inactive |
| c1ccc2sc(SNC3CCCCC3)nc2c1 | 85.5 µM (active) |  |
